Hit rate of the full screen: of about 5,500 compounds, about 2,000 (36%) were called active. Not shown: some 18% with an inconclusive outcome. No stated cut-off is given here; in the data, active means normalized growth mostly below about 0.91 (no sharp cut-off); inconclusive means no clear call, values can overlap the other calls; inactive means mostly above about 0.92. The list shows a part of the results.
Assay: chemical genetic growth profiling, strain panel (AID 1159580);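 further: tested at 20 µM; growth read once vehicle control cultures reached saturation at 30 °C; 1 = growth at the plate median or of vehicle wells; lower values mean less growth of the strain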
Conditions: S. cerevisiae deletion strains, growth OD
[1] = locus YAL021C, strain ccr4, hits give low values
[2] = locus YAL026C, strain drs2, hits give low values
[3] = locus YAL030W, strain snc1, hits give low values
[4] = locus YBL061C, strain skt5, hits give low values
[5] = locus YBR009C, strain hhf1, hits give low values
[6] = locus YBR023C, strain chs3, hits give low values
[7] = locus YBR171W, strain sec66, hits give low values
[8] = locus YBR231C, strain swc5, hits give low values
[9] = locus YBR279W, strain paf1, hits give low values
[10] = locus YCL011C, strain gbp2, hits give low values
[11] = locus YCL016C, strain dcc1, hits give low values
[12] = locus YCL061C, strain MRC1, hits give low values
[13] = locus YCL069W, strain vba3, hits give low values
[14] = locus YCR088W, strain abp1, hits give low values
[15] = locus YDL005C, strain med2, hits give low values
[16] = locus YDL040C, strain nat1, hits give low values
[17] = locus YDR001C, strain nth1, hits give low values
[18] = locus YDR069C, strain doa4, hits give low values
[19] = locus YDR137W, strain rgp1, hits give low values
[20] = locus YDR159W, strain sac3, hits give low values
[21] = locus YDR297W, strain sur2, hits give low values
[22] = locus YDR334W, strain swr1, hits give low values
[23] = locus YDR335W, strain msn5, hits give low values
[24] = locus YDR392W, strain spt3, hits give low values
[25] = locus YEL003W, strain gim4, hits give low values
[26] = locus YEL037C, strain rad23, hits give low values
[27] = locus YEL061C, strain CIN8 (second series), hits give low values
[28] = locus YER015W, strain faa2, hits give low values
[29] = locus YER016W, strain bim1, hits give low values
[30] = locus YER111C, strain swi4, hits give low values
[31] = locus YER155C, strain BEM2 (second series), hits give low values
[32] = locus YFR010W, strain ubp6, hits give low values
[33] = locus YGL167C, strain pmr1, hits give low values
[34] = locus YGL173C, strain kem1, hits give low values
[35] = locus YGL227W, strain vid30, hits give low values
[36] = locus YGL240W, strain doc1, hits give low values
[37] = locus YGL253W, strain hxk2, hits give low values
[38] = locus YHR013C, strain ard1, hits give low values
[39] = locus YHR027C, strain rpn1, hits give low values
[40] = locus YHR030C, strain SLT2, hits give low values
[41] = locus YHR079C, strain IRE1, hits give low values
[42] = locus YHR142W, strain chs7, hits give low values
[43] = locus YJL092W, strain hpr5, hits give low values
[44] = locus YJL095W, strain BCK1 (second series), hits give low values
[45] = locus YJL095W, strain BCK1, hits give low values
[46] = locus YJL115W, strain asf1, hits give low values
[47] = locus YJL129C, strain trk1, hits give low values
[48] = locus YJL154C, strain vps35, hits give low values
[49] = locus YJL164C, strain tpk1, hits give low values
[50] = locus YJL166W, strain qcr8, hits give low values
[51] = locus YJL187C, strain SWE1, hits give low values
[52] = locus YJR066W, strain TOR1, hits give low values
[53] = locus YKL160W, strain elf1, hits give low values
[54] = locus YKR026C, strain gcn3, hits give low values
[55] = locus YKR091W, strain srl3, hits give low values
[56] = locus YLL001W, strain dnm1, hits give low values
[57] = locus YLL026W, hits give low values
[58] = locus YLL041C, strain sdh2, hits give low values
[59] = locus YLR027C, strain aat2, hits give low values
[60] = locus YLR113W, strain HOG1, hits give low values
[61] = locus YLR221C, strain rsa3, hits give low values
[62] = locus YLR258W, strain gsy2, hits give low values
[63] = locus YLR262C, strain YPT6 (second series), hits give low values
[64] = locus YLR320W, strain mms22, hits give low values
[65] = locus YLR342W, strain FKS1, hits give low values
[66] = locus YLR357W, strain rsc2, hits give low values
[67] = locus YLR370C, strain arc18, hits give low values
[68] = locus YLR384C, strain iki3, hits give low values
[69] = locus YML120C, strain ndi1, hits give low values
[70] = locus YMR058W, strain fet3, hits give low values
[71] = locus YMR125W, strain sto1, hits give low values
[72] = locus YMR129W, hits give low values
[73] = locus YMR205C, strain PFK2, hits give low values
[74] = locus YMR231W, strain pep5, hits give low values
[75] = locus YNL071W, strain lat1, hits give low values
[76] = locus YNL183C, strain NPR1, hits give low values
[77] = locus YNL209W, strain ssb2, hits give low values
[78] = locus YNL248C, strain rpa49, hits give low values
[79] = locus YNL322C, strain KRE1 (second series), hits give low values
[80] = locus YNR049C, strain mso1, hits give low values
[81] = locus YOR001W, strain rrp6, hits give low values
[82] = locus YOR070C, strain gyp1, hits give low values
[83] = locus YOR080W, strain dia2, hits give low values
[84] = locus YOR083W, strain WHI5, hits give low values
[85] = locus YOR106W, strain vam3, hits give low values
[86] = locus YOR231W, strain MKK1, hits give low values
[87] = locus YOR265W, strain rbl2, hits give low values
[88] = locus YOR270C, strain vph1, hits give low values
[89] = locus YOR290C, strain snf2, hits give low values
[90] = locus YPL051W, strain arl3, hits give low values
[91] = locus YPL078C, strain atp4, hits give low values
[92] = locus YPL106C, strain sse1, hits give low values
[93] = locus YPL240C, strain hsp82, hits give low values
[94] = locus YPL256C, strain CLN2, hits give low values

Measured: normalized growth

O=c1cc(-c2ccc(O)cc2)oc2cc(O)ccc12
inactive: [1] 0.967 | [2] 0.95 | [3] 0.959 | [4] 0.967 | [5] 0.929 | [6] 0.958 | [7] 0.981 | [8] 0.974 | [9] 0.974 | [10] 0.948 | [11] 0.976 | [12] 0.976 | [13] 0.969 | [14] 0.957 | [15] 0.963 | [16] 0.968 | [17] 0.96 | [18] 0.949 | [19] 0.925 | [20] 0.866 | locus YDR195W, strain ref2 0.963 | [21] 0.966 | [22] 0.954 | [23] 0.984 | [24] 0.853 | [25] 0.972 | [26] 0.952 | [27] 0.949 | [28] 0.973 | [29] 0.976 | [30] 0.961 | [31] 0.897 | [32] 0.941 | [33] 0.945 | [34] 0.972 | [35] 0.941 | [36] 0.958 | [37] 0.98 | [38] 0.925 | [39] 0.957 | [40] 0.948 | [41] 0.935 | [42] 0.935 | [43] 0.97 | [44] 0.968 | [45] 0.969 | [46] 0.968 | [47] 0.915 | [48] 0.975 | [49] 0.962 | [50] 0.969 | [51] 0.964 | [52] 0.938 | [53] 0.973 | [54] 0.945 | [55] 0.964 | [56] 0.958 | [57] 0.96 | [58] 0.976 | [59] 0.953 | [60] 0.918 | [61] 0.974 | [62] 0.956 | [63] 0.926 | [64] 0.937 | [65] 0.954 | [66] 0.944 | [67] 0.948 | [68] 0.961 | [69] 0.948 | [70] 0.965 | [71] 0.941 | [72] 0.966 | [73] 0.922 | [74] 0.966 | [75] 0.972 | [76] 0.924 | [77] 0.973 | [78] 0.971 | [79] 0.956 | [80] 0.964 | [81] 0.979 | [82] 0.971 | [83] 0.968 | [84] 0.982 | [85] 0.946 | [86] 0.942 | [87] 0.975 | [88] 0.833 | [89] 0.921 | [90] 0.984 | [91] 0.963 | [92] 0.937 | [93] 0.955 | [94] 0.944

O=c1cc(-c2ccc(O)cc2)oc2cc(O)cc(O)c12
inactive: [1] 0.995 | [2] 0.978 | [3] 0.99 | locus YAL040C, strain CLN3, hits give low values 0.976 | [4] 1 | [5] 1.01 | [6] 0.993 | [7] 0.997 | [8] 1 | [9] 0.994 | [10] 0.999 | [11] 0.998 | [12] 1.01 | [13] 0.989 | [14] 0.987 | [15] 0.995 | [16] 0.99 | [17] 0.981 | [18] 0.966 | [19] 1.04 | [20] 0.975 | locus YDR195W, strain ref2 0.955 | [21] 0.993 | [22] 0.98 | [23] 0.996 | locus YDR363W, strain ESC2, hits give low values 0.998 | [24] 0.922 | [25] 0.997 | [26] 0.981 | [27] 0.985 | locus YER002W, strain NOP16, hits give low values 0.987 | [28] 0.986 | [29] 0.98 | [30] 0.989 | [31] 0.975 | [32] 0.966 | [33] 0.974 | [34] 1 | [35] 0.989 | [36] 1 | [37] 0.973 | locus YGR229C, strain SMI1, hits give low values 1.01 | [38] 1.01 | [39] 0.997 | [40] 1.02 | [41] 0.996 | [42] 0.98 | [43] 0.988 | [44] 0.996 | [45] 1.02 | [46] 0.978 | [47] 0.995 | [48] 0.977 | [49] 1.03 | [50] 1.01 | [51] 0.998 | [52] 0.954 | [53] 1.01 | [54] 0.972 | [55] 0.985 | [56] 1.03 | [57] 0.993 | [58] 0.997 | [59] 0.998 | [60] 0.95 | [61] 0.992 | [62] 1 | [63] 1.05 | [64] 1.01 | [65] 0.993 | [66] 0.918 | [67] 0.981 | [68] 0.98 | [69] 0.984 | [70] 0.97 | [71] 0.973 | [72] 0.989 | [73] 1.03 | [74] 0.996 | [75] 0.993 | locus YNL175C, strain NOP13, hits give low values 1.01 | [76] 0.943 | locus YNL197C, strain WHI3, hits give low values 0.981 | [77] 0.998 | locus YNL224C, strain SQS1, hits give low values 0.982 | [78] 0.989 | [79] 0.977 | [80] 0.989 | [81] 1 | [82] 1 | [83] 0.986 | locus YOR083W, strain WHI5 (second series), hits give low values 0.954 | [84] 1.02 | [85] 0.999 | [86] 1.02 | [87] 0.998 | [88] 0.988 | [89] 0.96 | [90] 0.999 | [91] 1 | [92] 0.955 | [93] 0.995 | [94] 1.01
